# How the values were obtained:
# Assay in all cases: protein domain microarray probed with biotinylated miRNA; Domain array: 20 mM Tris-HCl pH 7.4, 200 mM KCl, 0.2 mM EDTA, 0.05% NP40, 2 ug/ul heparin, overnight 4 C. ORF array: PBS pH 7.0 with RNase inhibitor, 100 ng RNA; high values mean tight binding
# Details in all cases: ssRNA
# PSF = target: T1, PSF (Homo sapiens, UniProt P23246)
# T1 sequence: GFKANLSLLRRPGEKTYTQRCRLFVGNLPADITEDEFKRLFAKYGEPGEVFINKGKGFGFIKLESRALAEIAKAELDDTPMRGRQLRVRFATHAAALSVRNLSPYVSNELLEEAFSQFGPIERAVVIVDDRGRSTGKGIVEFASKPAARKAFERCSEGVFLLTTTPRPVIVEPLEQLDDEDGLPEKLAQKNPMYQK
# ADAR(1) = target: T2, ADAR(1) (Homo sapiens, UniProt P55265)
# T2 sequence: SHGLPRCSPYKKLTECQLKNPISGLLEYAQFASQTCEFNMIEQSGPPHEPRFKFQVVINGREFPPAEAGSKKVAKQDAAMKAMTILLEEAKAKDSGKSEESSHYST
# RKHD1 = target: T3, RKHD1 (Homo sapiens, UniProt Q86XN8)
# T3 sequence: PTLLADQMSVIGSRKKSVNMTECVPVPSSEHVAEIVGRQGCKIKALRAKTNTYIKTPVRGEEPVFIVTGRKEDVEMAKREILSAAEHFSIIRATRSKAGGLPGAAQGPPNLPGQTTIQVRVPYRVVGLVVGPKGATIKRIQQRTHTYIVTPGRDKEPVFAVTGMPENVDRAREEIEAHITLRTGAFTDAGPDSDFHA
# ANKRD17 = target: T4, ANKRD17 (Homo sapiens, UniProt O75179)
# T4 sequence: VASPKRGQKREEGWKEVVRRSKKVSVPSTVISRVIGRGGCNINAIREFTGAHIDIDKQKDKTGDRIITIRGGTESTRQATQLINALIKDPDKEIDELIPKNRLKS
# RBMS3 = target: T5, RBMS3 (Homo sapiens, UniProt Q6XE24)
# T5 sequence: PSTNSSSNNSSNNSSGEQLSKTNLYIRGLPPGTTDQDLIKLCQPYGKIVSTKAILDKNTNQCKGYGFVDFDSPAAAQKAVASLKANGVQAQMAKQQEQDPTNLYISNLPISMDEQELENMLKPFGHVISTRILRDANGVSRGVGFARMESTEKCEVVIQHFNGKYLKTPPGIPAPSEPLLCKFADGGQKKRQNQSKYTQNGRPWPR
# YTHDC2 = target: T6, YTHDC2 (Homo sapiens, UniProt Q9H6S0)
# T6 sequence: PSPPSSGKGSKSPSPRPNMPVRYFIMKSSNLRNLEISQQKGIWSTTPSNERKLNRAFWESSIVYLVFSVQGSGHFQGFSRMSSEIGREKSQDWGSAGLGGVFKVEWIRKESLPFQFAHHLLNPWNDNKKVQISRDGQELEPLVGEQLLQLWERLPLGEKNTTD
# VIGILIN(11-14) = VIGILIN(11-14) (Homo sapiens, UniProt Q00341)
# VIGILIN(11-14), sequence (Q00341 861-1229): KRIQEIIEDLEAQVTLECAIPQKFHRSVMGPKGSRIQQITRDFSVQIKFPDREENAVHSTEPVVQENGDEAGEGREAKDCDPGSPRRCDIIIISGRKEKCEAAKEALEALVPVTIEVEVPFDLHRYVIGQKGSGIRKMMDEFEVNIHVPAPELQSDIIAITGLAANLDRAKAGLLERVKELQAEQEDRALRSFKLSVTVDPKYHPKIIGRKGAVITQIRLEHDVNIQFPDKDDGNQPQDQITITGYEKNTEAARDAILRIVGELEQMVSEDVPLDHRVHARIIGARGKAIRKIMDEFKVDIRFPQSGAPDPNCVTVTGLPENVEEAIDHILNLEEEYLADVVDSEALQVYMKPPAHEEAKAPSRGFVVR
# RBM20 = target: T7, RBM20 (Homo sapiens, UniProt Q5T481)
# T7 sequence: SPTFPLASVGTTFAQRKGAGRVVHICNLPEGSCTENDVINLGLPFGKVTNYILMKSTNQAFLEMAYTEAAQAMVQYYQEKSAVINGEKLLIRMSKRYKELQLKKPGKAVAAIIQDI
# SAFB1 = SAFB1 (Homo sapiens, UniProt Q15424)
# SAFB1, sequence (Q15424 380-500): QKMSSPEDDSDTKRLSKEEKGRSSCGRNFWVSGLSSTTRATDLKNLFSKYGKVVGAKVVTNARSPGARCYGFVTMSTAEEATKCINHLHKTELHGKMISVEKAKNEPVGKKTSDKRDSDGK
# RNPC3(1) = target: T8, RNPC3(1) (Homo sapiens, UniProt Q96LT9)
# T8 sequence: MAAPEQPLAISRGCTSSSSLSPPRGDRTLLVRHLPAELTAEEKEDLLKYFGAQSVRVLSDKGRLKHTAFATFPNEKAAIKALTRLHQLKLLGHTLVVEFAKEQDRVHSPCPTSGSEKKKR
# RBM12(3) = target: T9, RBM12(3) (Homo sapiens, UniProt Q9NTZ6)
# T9 sequence: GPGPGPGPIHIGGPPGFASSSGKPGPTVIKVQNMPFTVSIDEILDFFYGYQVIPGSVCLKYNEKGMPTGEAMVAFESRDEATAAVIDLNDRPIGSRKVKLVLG
# RBM41 = target: T10, RBM41 (Homo sapiens, UniProt Q96IZ5)
# T10 sequence: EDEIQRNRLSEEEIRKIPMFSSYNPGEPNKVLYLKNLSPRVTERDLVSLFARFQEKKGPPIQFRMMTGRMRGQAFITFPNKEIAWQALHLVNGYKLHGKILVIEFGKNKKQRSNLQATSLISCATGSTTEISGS
# RBM15 = target: T11, RBM15 (Homo sapiens, UniProt Q96T37)
# T11 sequence: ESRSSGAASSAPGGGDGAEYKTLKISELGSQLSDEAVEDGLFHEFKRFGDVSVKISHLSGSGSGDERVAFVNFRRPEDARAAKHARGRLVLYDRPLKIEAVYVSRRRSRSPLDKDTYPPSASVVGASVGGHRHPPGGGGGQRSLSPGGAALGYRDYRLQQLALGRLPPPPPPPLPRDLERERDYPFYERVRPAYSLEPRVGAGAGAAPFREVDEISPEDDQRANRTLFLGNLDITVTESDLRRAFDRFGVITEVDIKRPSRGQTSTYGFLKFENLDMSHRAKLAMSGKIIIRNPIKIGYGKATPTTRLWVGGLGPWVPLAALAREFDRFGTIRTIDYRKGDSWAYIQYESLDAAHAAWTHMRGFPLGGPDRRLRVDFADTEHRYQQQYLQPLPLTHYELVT
# ASCC1 = ASCC1 (Homo sapiens, UniProt Q8N9N2)
# ASCC1, sequence (Q8N9N2 79-168): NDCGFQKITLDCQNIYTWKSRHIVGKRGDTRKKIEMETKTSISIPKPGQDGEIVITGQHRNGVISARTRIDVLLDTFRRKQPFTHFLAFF
# TDRKH(1-2) = target: T12, TDRKH(1-2) (Homo sapiens, UniProt Q9Y2W6)
# T12 sequence: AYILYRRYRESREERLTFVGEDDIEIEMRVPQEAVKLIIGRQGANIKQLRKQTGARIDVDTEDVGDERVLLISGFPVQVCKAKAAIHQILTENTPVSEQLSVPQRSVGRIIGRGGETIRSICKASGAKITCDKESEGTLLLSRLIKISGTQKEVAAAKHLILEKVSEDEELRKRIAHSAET
# RBMS1 = target: T13, RBMS1 (Homo sapiens, UniProt P29558)
# T13 sequence: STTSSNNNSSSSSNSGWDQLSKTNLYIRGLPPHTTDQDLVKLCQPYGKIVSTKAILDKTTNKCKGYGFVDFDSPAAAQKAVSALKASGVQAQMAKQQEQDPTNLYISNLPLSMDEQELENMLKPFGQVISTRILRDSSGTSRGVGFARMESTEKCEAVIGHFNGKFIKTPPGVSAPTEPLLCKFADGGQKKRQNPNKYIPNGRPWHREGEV
# RBM15B = target: T14, RBM15B (Homo sapiens, UniProt Q8NDT2)
# T14 sequence: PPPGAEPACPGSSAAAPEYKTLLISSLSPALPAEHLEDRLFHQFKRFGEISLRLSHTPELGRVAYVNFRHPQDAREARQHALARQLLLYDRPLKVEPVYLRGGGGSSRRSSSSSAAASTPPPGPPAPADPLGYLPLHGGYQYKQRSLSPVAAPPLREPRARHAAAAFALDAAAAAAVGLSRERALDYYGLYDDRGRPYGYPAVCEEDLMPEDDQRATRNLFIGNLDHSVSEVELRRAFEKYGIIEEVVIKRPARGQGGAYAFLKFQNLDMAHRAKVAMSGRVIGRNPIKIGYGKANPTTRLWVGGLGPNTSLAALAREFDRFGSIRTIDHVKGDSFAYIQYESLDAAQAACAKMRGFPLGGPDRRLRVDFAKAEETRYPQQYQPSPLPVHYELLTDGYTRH
# RBMY1C = RBMY1C (Homo sapiens, UniProt P0DJD4)
# RBMY1C, sequence (P0DJD4 1-110): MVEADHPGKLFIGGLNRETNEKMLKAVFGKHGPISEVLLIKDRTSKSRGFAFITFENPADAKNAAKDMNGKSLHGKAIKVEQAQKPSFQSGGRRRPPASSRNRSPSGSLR
# SF1 = target: T15, SF1 (Homo sapiens, UniProt Q15637)
# T15 sequence: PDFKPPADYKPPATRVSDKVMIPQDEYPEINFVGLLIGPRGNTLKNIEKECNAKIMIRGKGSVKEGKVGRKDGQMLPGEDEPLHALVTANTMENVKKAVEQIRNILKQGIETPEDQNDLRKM
# THOC4 = THOC4 (Homo sapiens, UniProt Q86V81)
Sequence,binding signal (PSF) [fluorescence intensity],binding signal (ADAR(1)) [fluorescence intensity],binding signal (RKHD1) [fluorescence intensity],binding signal (ANKRD17) [fluorescence intensity],binding signal (RBMS3) [fluorescence intensity],binding signal (YTHDC2) [fluorescence intensity],binding signal (VIGILIN(11-14)) [fluorescence intensity],binding signal (RBM20) [fluorescence intensity],binding signal (SAFB1) [fluorescence intensity],binding signal (RNPC3(1)) [fluorescence intensity],binding signal (RBM12(3)) [fluorescence intensity],binding signal (RBM41) [fluorescence intensity],binding signal (RBM15) [fluorescence intensity],binding signal (ASCC1) [fluorescence intensity],binding signal (TDRKH(1-2)) [fluorescence intensity],binding signal (RBMS1) [fluorescence intensity],binding signal (RBM15B) [fluorescence intensity],binding signal (RBMY1C) [fluorescence intensity],binding signal (SF1) [fluorescence intensity],binding signal (THOC4) [fluorescence intensity]
UGAGGUAGUAGGUUGUAUGGUU,837 ± 12.7,27.9 ± 1.27,1910 ± 204,51.9 ± 4.92,363 ± 14.3,143 ± 6.97,911 ± 66.7,53.6 ± 5.51,299 ± 26.8,192 ± 55.7,35.9 ± 0.728,350 ± 12.9,537 ± 29.7,22.5 ± 1.64,45.7 ± 2.46,316 ± 53.1,309 ± 16.6,1200 ± 27.5,24.7 ± 4.35,91.8 ± 21.8
CAGUGCAAUGAUGAAAGGGCAU,80.6 ± 13.1,,1330 ± 109,37 ± 2.43,211.2 ± 1.16,65.2 ± 5.22,287 ± 28.5,34.77 ± 0.255,228 ± 31.6,61.8 ± 4.94,27.1 ± 4.43,284 ± 7.83,315.16 ± 0.212,,40.4 ± 7.05,166 ± 3.01,128 ± 12.3,1150 ± 31.6,107.4 ± 0.728,40.5 ± 0.424
AGAGGUAGUAGGUUGCAUAGUU,905 ± 13.5,20.7 ± 1.3,2940 ± 199,36.4 ± 1.75,410 ± 20.1,114 ± 5.32,285 ± 6.8,39.7 ± 5.85,280 ± 28.4,201 ± 18.2,26.4 ± 4.72,818 ± 64.1,525 ± 1.24,24.9 ± 3.57,29.6 ± 0.502,365.1 ± 1.24,242 ± 10.9,1860 ± 11.9,,49.2 ± 7.5
UGAGGUAGUAGGUUGUAUAGUU,265 ± 6.17,,1260 ± 32.7,26 ± 1.62,86.8 ± 4.41,27.7 ± 2.35,145 ± 5.55,,94.4 ± 9.54,38.5 ± 11.8,,45.9 ± 18.9,82.1 ± 15.2,,,78.2 ± 3.38,42.7 ± 8.55,643 ± 42.4,,
UAGCUUAUCAGACUGAUGUUGA,,,977 ± 62.8,,45.1 ± 0.672,,,,37.5 ± 1.2,,,,134 ± 18.6,,,29.7 ± 0.537,30.7 ± 4.65,371 ± 23,,
UGAGGUAGUAGGUUGUGUGGUU,1020 ± 15.7,30.1 ± 1.12,1570 ± 135,94.6 ± 8.68,564 ± 40.7,156 ± 16.8,968 ± 111,66.7 ± 5.15,633 ± 29.4,391 ± 55.5,44.9 ± 5.61,435 ± 24.3,501 ± 99.1,45.53 ± 0.0141,93.1 ± 19.1,341 ± 18.8,268 ± 141,1360 ± 26.2,24.25 ± 0.205,133 ± 30

# — PMC11574364
